In PubChem BioAssay (NCI):
This is part of a sample that, as a whole, favours compounds with a hit. Of some 83,000 tested, about 20% had one in any assay.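 Cells were grown in 96-well plates and exposed to the test compound at a single concentration for 48 hours; results are reported as percent growth, with values below 10 considered active.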 Values without a mark were called inactive. The source made the active and inactive calls.

What was measured:
Experiment in all cases: NCI-60 one-dose screen, 48 h (100 = growth as untreated, 0 = no growth, -100 = all killed)
Settings in all cases: 10 µM unless noted
[1] = test system: SR leukemia
[2] = test system: RPMI-8226 leukemia
[3] = test system: OVCAR-8 ovarian
[4] = test system: OVCAR-5 ovarian
[5] = test system: OVCAR-4 ovarian
[6] = test system: SK-OV-3 ovarian
[7] = test system: IGROV1 ovarian
[8] = test system: OVCAR-3 ovarian
[9] = test system: NCI/ADR-RES ovarian
[10] = test system: T-47D breast
[11] = test system: BT-549 breast
[12] = test system: MDA-MB-435 melanoma
[13] = test system: SW-620 colon
[14] = test system: MCF7 breast
[15] = test system: HCT-116 colon
[16] = test system: HCC-2998 colon
[17] = test system: KM12 colon
[18] = test system: HS 578T breast

Structure (SMILES)	growth [1]	growth [2]	growth [3]	growth [4]	growth [5]	growth [6]	growth [7]	growth [8]	growth [9]	growth [10]	growth [11]	growth [12]	growth [13]	growth [14]	growth [15]	growth [16]	growth [17]	growth [18]
COCCn1c(-c2csc(-c3cn(C)c4ccc(OC)cc34)n2)cc2cccnc21	18.4%	65.4%	59.7%	79.9%	55.9%	65.2%	94.5%	65.5%	46.4%	8.7% (active)	43.6%	74.5%	15.1%	47.5%	57.2%	-3.8% (active)	21.5%	–
O=C(NCCCCNC(=O)OCc1ccc2c(Cl)cc(Cl)c(O)c2n1)OCc1ccc2c(Cl)cc(Cl)c(O)c2n1	17%	25%	11.2%	38.6%	38.9%	30.5%	–	-40.3% (active)	3.44% (active)	61%	15.3%	-48.7% (active)	19.5%	13.7%	7.49% (active)	18.5%	6.41% (active)	21.9%
CC1=C(CCC(C)N(C)Cc2ccc(OCCCN3CCCC3)cc2)C(C)(C)CCC1 (configuration not stated)	-24.9% (active)	-14.3% (active)	45.7%	25.4%	60.2%	36.5%	42.9%	23.6%	–	-43.1% (active)	55.6%	-77.9% (active)	21.3%	-33.3% (active)	10.7%	-31% (active)	27.6%	–
Cc1ccc(S(=O)(=O)N2CCCC2CO)cc1 (configuration not stated)	112%	62.6%	103%	85.7%	93.5%	102%	–	104%	56.7%	100%	86.6%	111%	96.8%	91.3%	96.8%	–	–	79.5%
COC(=O)CNC(=O)[C@H](Cc1ccccc1)NCc1ccncc1	97%	91%	98.3%	105%	107%	80.7%	104%	113%	103%	89.6%	–	110%	102%	92.9%	100%	103%	–	–
CCN(CC)C(=S)SC(SC(=S)N(CC)CC)C(=O)c1nnn(-c2ccc([N+](=O)[O-])cc2)c1C	55.3%	90.8%	101%	106%	104%	112%	–	98.4%	99.8%	76.4%	109%	101%	95.5%	59.3%	95.7%	104%	98%	113%
CCOC(=O)c1cc2c(=O)oc3ccccc3c2oc1=O	-26% (active)	84.7%	102%	100%	96.4%	102%	–	112%	112%	107%	99.4%	111%	105%	99.8%	109%	102%	110%	100%
C=C(C)[C@@H]1CC[C@]2(C(=O)N3CCN(C)CC3)CC[C@]3(C)[C@H](CC[C@@H]4[C@@]5(C)CC(=C/c6ccncc6)/C(=N/O)C(C)(C)[C@@H]5CC[C@]43C)[C@@H]12	3.4% (active)	46.7%	85.1%	86.7%	69.2%	98.7%	65.1%	75.2%	78.8%	71.9%	82.7%	86.6%	–	66.8%	56.1%	82.7%	72.1%	–
O=C(Cn1c(=O)sc2ccccc21)NNS(=O)(=O)c1ccccc1[N+](=O)[O-]	96%	98.4%	99.4%	100%	117%	103%	–	99.3%	103%	105%	116%	98.5%	103%	96.5%	107%	107%	99.9%	103%
